Reference: PubChem BioAssay (NCATS)
Records with an inconclusive call do not appear. A call without a number means that no potency is given here. The source made the active and inactive calls. Calls follow the shape of the dose curve; as a rule, active = well fitted cell-killing curve with a large enough effect; inconclusive = small, poorly fitted or top-dose-only effect, or effect the other way; inactive = no such curve, though single readings can be large or run the other way.

Assay: qHTS assay to identify small molecule inhibitors of chordoma cells - UCH-1 (AID 1259355); also: nearly all actives have a fitted effect of over 55% in size
Conditions: UCH-1 chordoma viability, CellTiter-Glo, 48 h, combination, with auranofin plus four topoisomerase inhibitors; series mostly up to 46.1 µM
Procedure, shortened: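 800 cells/well, overnight attach; compounds pinned at 15 concs, then auranofin/camptothecin/doxorubicin/rubitecan/topotecan combo added; 48hr 37 C, 5% CO2; CellTiter-Glo, 30min RT, luminescence.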

SMILES	Potency
C[C@]12CC[C@@H]3c4ccc(OC(=O)c5ccccc5)cc4CC[C@H]3[C@@H]1CC[C@@H]2O	inactive
Cc1cc(O)c2c(c1)O[C@@]1(C)CC[C@H]3C(C)(C)CCCC34CO[C@@H]2[C@H]41 (some centres undefined)	inactive
C=N[C@@H](C(=O)N[C@@H]1C(=O)N2[C@@H]1SC(C)(C)[C@@H]2C(=O)O)c1ccccc1	inactive
CCCCCCCCCCCCCC(=O)OCC(COP(=O)([O-])OCC[N+](C)(C)C)OC(=O)CCCCCCCCCCCCC (centres undefined)	inactive
C=C1C(CCl)(CCl)C2(Cl)C(Cl)C(Cl)C1(Cl)C2(Cl)Cl (centres undefined)	inactive
CC1CCCCN1CCCOC(=O)c1ccccc1 (centres undefined)	inactive
Cn1cc(NC(=O)c2cc(NC(=O)c3cc(NC=O)cn3C)cn2C)cc1C(=O)NCCC(=N)N	inactive
CC(C)(COP(=O)(O)OP(=O)(O)OC[C@H]1O[C@@H](n2cnc3c(N)ncnc32)[C@H](O)[C@@H]1OP(=O)(O)O)C(O)C(=O)NCCC(=O)NCCS (some centres undefined)	inactive
C[C@@](Cc1ccc(O)c(O)c1)(NN)C(=O)O	inactive
CCCOc1cc(N)ccc1C(=O)OCCN(CC)CC	inactive
C[C@@H]1C[C@H]2[C@@H]3C[C@H](F)C4=CC(=O)C=C[C@]4(C)[C@@]3(Cl)[C@@H](O)C[C@]2(C)[C@H]1C(=O)COC(=O)C(C)(C)C	inactive
O=[n+]1ccn([O-])c2ccccc21	inactive
CC(C)(C)C(=O)OCC(=O)[C@H]1CC[C@H]2[C@@H]3CCC4=CC(=O)CC[C@]4(C)[C@H]3CC[C@]12C	inactive
O=C(NCCNCC(O)COc1ccc(O)cc1)N1CCOCC1 (centres undefined)	inactive
